High-throughput results (PubChem BioAssay)
The sample as a whole holds a higher share of hits than the screen did.
NOMO-1 viab: NOMO-1 AML cell viability reduction, primary screen, STK33 inhibitor project, CellTiter-Glo luminescence; NOMO-1 AML viability, 72 h; inhibition, % (no concentration beside the values); 37,000 tested, 7.5% active; in the data active means inhibition above about 80%; inconclusive means no clear call, values can overlap the other calls
ROS inducer: ROS inducers in U2OS cancer cells, primary screen, cell-based, H2DCF-DA fluorescence; ROS induction (% of piperlongumine), % at 10 µM; 46,000 tested, 2% active; U2OS ROS induction; in the data active means ROS induction above about 79%, passing the limit was not always enough; inconclusive means no clear call, values can overlap the other calls
Of the large screens only hits and unclear results are named; the others gave an inactive call.

O=C(CSc1ccc2nnc(-c3ccccn3)n2n1)c1ccccc1	none (no result: NOMO-1 viab)
C[C@@H]1CN([C@@H](C)CO)C(=O)c2cccc(NC(=O)Nc3ccc4c(c3)OCO4)c2O[C@H]1CN(C)CC1CCCCC1	NOMO-1 viab 83
C[C@@H]1CN([C@H](C)CO)C(=O)c2cccc(NC(=O)NC3CCCCC3)c2O[C@H]1CN(C)Cc1ccccc1	NOMO-1 viab 115
CNC[C@H]1Oc2ccc(NS(=O)(=O)c3c(C)noc3C)cc2CC(=O)N([C@H](C)CO)C[C@H]1C	none
COCCOC(=O)N1C(=O)[C@@]2(c3ccccc31)[C@H](C(N)=O)[C@H]1C(=O)O[C@H](c3ccccc3)[C@H](c3ccccc3)N1[C@@H]2c1ccc(O)cc1	none (no result: NOMO-1 viab)
CC(C)[C@@H]1CC[C@@]2(C)[C@H](O)CC[C@@](C)(O)[C@@H]2[C@@H]1OC(=O)/C=C/c1ccccc1	none
O=C(N/N=C/c1ccc(Br)cc1)c1ccccc1O	none (no result: NOMO-1 viab)
C[C@H]1CN([C@@H](C)CO)C(=O)Cc2cc(NC(=O)CCCCCC(=O)Nc3ccccc3N)ccc2O[C@@H]1CN(C)Cc1ccc(C(F)(F)F)cc1	NOMO-1 viab 105.9
Cc1ccc(C)c(NC(=O)C(C)N(c2ccc(Cl)cc2)S(C)(=O)=O)c1 (stereo not drawn)	none
COc1ccc(NC(=O)N(C)C[C@H]2Oc3ccc(NC(=O)Cc4ccccc4)cc3CC(=O)N([C@@H](C)CO)C[C@@H]2C)cc1	ROS inducer 100
O=C(COc1ccc(Cl)cc1Cl)Nc1cccc(-c2nnc(-c3ccccc3)o2)c1	NOMO-1 viab 114.1
Cc1ccc(S(=O)(=O)N(C)C[C@@H]2Oc3ccc(NC(=O)CCC(F)(F)F)cc3CC(=O)N([C@H](C)CO)C[C@H]2C)cc1	none
Cc1ccc(S(=O)(=O)N(C)C[C@@H]2Oc3ccc(NC(=O)NC4CCCCC4)cc3CC(=O)N([C@H](C)CO)C[C@@H]2C)cc1	NOMO-1 viab 124
CC[n+]1c(C=C2C=C(C)CC(C)(C)C2)oc2ccccc21	NOMO-1 viab 115.1, ROS inducer inconclusive
Cc1ccc(S(=O)(=O)Nc2ccc3c(c2)CC(=O)N([C@@H](C)CO)C[C@H](C)[C@H](CN(C)Cc2ccc(Cl)c(Cl)c2)O3)cc1	none
C[C@H]1CN([C@@H](C)CO)C(=O)c2cccc(NC(=O)NC3CCCCC3)c2O[C@H]1CN(C)Cc1ccccc1	none
C=CCNC(=O)[C@H]1[C@@H]2C(=O)O[C@@H](c3ccccc3)[C@@H](c3ccccc3)N2[C@@H](c2ccc(OCCO)cc2)[C@]12C(=O)N(C(=O)OCCOC)c1ccc(C#CC3=CCCCC3)cc12	ROS inducer 122 (no result: NOMO-1 viab)
CCOc1ccc(/C=C2\SC(=Nc3cccc(C)c3C)NC2=O)cc1	none (no result: NOMO-1 viab)
C[C@@H]1CN([C@@H](C)CO)C(=O)c2cccc(NC(=O)Nc3ccc4c(c3)OCO4)c2O[C@@H]1CN(C)Cc1ccccc1	none
C[C@H](CO)N1C[C@H](C)[C@@H](CN(C)Cc2ccc(C(=O)O)cc2)Oc2ccc(NC(=O)Cc3ccccc3)cc2C1=O	none
Cc1ccc(S(=O)(=O)Nc2ccc3c(c2)C(=O)N([C@@H](C)CO)C[C@@H](C)[C@@H](CN(C)Cc2ccccc2)O3)cc1	none
COc1ccc(CN(C)C[C@@H]2Oc3c(NS(=O)(=O)c4ccc(C)cc4)cccc3C(=O)N([C@H](C)CO)C[C@H]2C)cc1	none
Cc1ccc(C(=O)Nc2sc3c(c2C(=O)NCc2ccco2)CCCC3)cc1	none (no result: ROS inducer)
COc1cccc2cc(-c3nnc(SCC(=O)Nc4cccc(F)c4)n3C)oc12	none
C[C@@H]1CN([C@H](C)CO)C(=O)CCCn2nncc2CO[C@@H]1CN(C)C(=O)c1ccc2ccn(C)c2c1	none (no result: NOMO-1 viab)
Cc1ccc(S(=O)(=O)N(C)C[C@H]2OCCCC[C@@H](C)Oc3ccc(NS(=O)(=O)c4cccs4)cc3C(=O)N([C@H](C)CO)C[C@@H]2C)cc1	none
COc1ccc([N+](=O)[O-])cc1NC(=O)CN(C)S(=O)(=O)c1ccc(Br)cc1	none
C[C@@H]1CN([C@@H](C)CO)C(=O)c2cc(NC(=O)Cc3ccccc3)ccc2O[C@@H]1CN(C)CC1CC1	none
C[C@H]1CN([C@@H](C)CO)C(=O)Cc2cc(NC(=O)CCCCCC(=O)Nc3ccccc3N)ccc2O[C@@H]1CN(C)Cc1ccc2c(c1)OCO2	none
C[C@H](CO)N1C[C@H](C)[C@H](CN(C)Cc2ccc3c(c2)OCO3)Oc2ccc(NC(=O)C3CCCCC3)cc2C1=O	NOMO-1 viab 93.5
CCOC(=O)Cc1csc(-c2ccc(Oc3ccc(C(F)(F)F)cn3)cc2)n1	none (no result: NOMO-1 viab)
COc1ccc(S(=O)(=O)Nc2ccc3c(c2)CC(=O)N([C@H](C)CO)C[C@@H](C)[C@@H](CN(C)S(=O)(=O)c2cccs2)O3)cc1	none
C[C@@H]1CN([C@H](C)CO)C(=O)Cc2cc(NC(=O)c3ccncc3)ccc2O[C@H]1CN(C)Cc1ccc(Oc2ccccc2)cc1	ROS inducer 127
C[C@@H]1CN([C@@H](C)CO)C(=O)c2cccc(NC(=O)Nc3ccc4c(c3)OCO4)c2O[C@@H]1CN(C)CC1CCCCC1	none
Cc1noc(C)c1S(=O)(=O)Nc1ccc2c(c1)CC(=O)N([C@H](C)CO)C[C@@H](C)[C@@H](CN(C)Cc1ccc(C(F)(F)F)cc1)O2	none
O=C(Nc1ccc(S(=O)(=O)N2CCCC2)cc1)c1ccc(COc2ccc3c(c2)CCC3)cc1	ROS inducer 87.4 (no result: NOMO-1 viab)
C[C@@H]1CN([C@H](C)CO)C(=O)c2cccc(NC(=O)Nc3ccc(C(F)(F)F)cc3)c2O[C@H]1CN(C)Cc1ccc2c(c1)OCO2	NOMO-1 viab 104
C[C@@H]1CN([C@@H](C)CO)C(=O)Cc2cc(NC(=O)Nc3ccccc3)ccc2O[C@@H]1CN(C)S(=O)(=O)c1ccccc1	none
C[C@@H]1CCCCO[C@@H](CN(C)S(=O)(=O)c2cn(C)cn2)[C@@H](C)CN([C@H](C)CO)C(=O)c2cc(NS(=O)(=O)c3cccs3)ccc2O1	none
C[C@H]1CN([C@@H](C)CO)C(=O)Cc2cc(NC(=O)Nc3ccccc3)ccc2O[C@@H]1CN(C)S(=O)(=O)c1ccc(Cl)cc1	none
Cc1ccc(S(=O)(=O)Nc2cccc3c2O[C@@H](CN(C)C(=O)Nc2cccc4ccccc24)[C@H](C)CN([C@@H](C)CO)C3=O)cc1	none
C[C@H](CS)C(=O)N1CCC[C@H]1C(=O)O	none
COc1ccc(S(=O)(=O)N(C)C[C@@H]2Oc3ccc(NC(=O)Nc4ccc(C(F)(F)F)cc4)cc3CC(=O)N([C@@H](C)CO)C[C@@H]2C)cc1	NOMO-1 viab 102.2
CCCCn1c2ccccc2c2nnc(SCCN3CCOCC3)nc21	ROS inducer 155
C[C@H](CO)N1C[C@H](C)[C@H](CN(C)Cc2ccc(-c3ccccc3)cc2)Oc2ccc(NC(=O)Cc3ccccc3)cc2CC1=O	none
C[C@@H]1CCCCO[C@H](CN(C)S(C)(=O)=O)[C@@H](C)CN([C@H](C)CO)C(=O)c2cc(NC(=O)c3ccncc3)ccc2O1	none
CCOC(=O)c1ccc(NC(=O)Cn2c(C(F)(F)F)nc3ccccc32)cc1	none (no result: ROS inducer)
CCOc1cc(/C=C2\Sc3ccccc3C2=O)cc(I)c1O	ROS inducer 95.8 (no result: NOMO-1 viab)
C[C@@H]1CCCCO[C@H](CN(C)C(=O)Nc2ccc(F)cc2)[C@@H](C)CN([C@H](C)CO)C(=O)c2cc(NC(=O)Nc3ccccc3)ccc2O1	none
COc1ccc(NC(=O)N(C)C[C@@H]2Oc3ccc(NC(=O)Cc4ccccc4)cc3CC(=O)N([C@@H](C)CO)C[C@@H]2C)cc1	none
C[C@H]1CN([C@@H](C)CO)C(=O)Cc2cc(NS(=O)(=O)c3ccc(F)cc3)ccc2O[C@H]1CN(C)CC1CCCCC1	NOMO-1 viab 114.7
Cc1noc(C)c1NC(=O)N(C)C[C@H]1Oc2c(cccc2N(C)C)C(=O)N([C@@H](C)CO)C[C@H]1C	none
Cc1ccc(S(=O)(=O)N(C)C[C@H]2Oc3ccc(NS(=O)(=O)c4cn(C)cn4)cc3C(=O)N([C@@H](C)CO)C[C@@H]2C)cc1	none
